{"source": "PubChem BioAssay (NCATS)", "key": {"[1]": {"assay": "Confirmation and Secondary Assay for Modulators of Hemoglobin Beta Chain Splicing at IVS2 654 locus (AID 910);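 note: per-well total GFP intensity by laser scanning cytometry after 2-day treatment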", "how_it_was_run": "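HeLa cells stably carrying EGFP interrupted by mutant beta-globin IVS2-654 intron (CMV-driven) were treated with compound for 2 days at 37C; corrected splicing was scored as total peak GFP intensity per well (488 nm excitation, 500-520 nm emission).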"}, "[2]": {"assay": "Confirmation and Secondary Assay for Modulators of Hemoglobin Beta Chain Splicing at IVS2 705 locus (AID 930)", "how_it_was_run": "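First, HeLa EGFP-705 cells are seeded at 500/well in Optimem with 2% FCS and left overnight. Next, compound or DMSO is added for 2 days. Finally wells are laser-scanned and total peak GFP intensity scored.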"}, "[3]": {"biological_target": "ATP-dependent 6-phosphofructokinase (Trypanosoma brucei brucei) (UniProt O15648)", "sequence (O15648 whole entry, looked up)": "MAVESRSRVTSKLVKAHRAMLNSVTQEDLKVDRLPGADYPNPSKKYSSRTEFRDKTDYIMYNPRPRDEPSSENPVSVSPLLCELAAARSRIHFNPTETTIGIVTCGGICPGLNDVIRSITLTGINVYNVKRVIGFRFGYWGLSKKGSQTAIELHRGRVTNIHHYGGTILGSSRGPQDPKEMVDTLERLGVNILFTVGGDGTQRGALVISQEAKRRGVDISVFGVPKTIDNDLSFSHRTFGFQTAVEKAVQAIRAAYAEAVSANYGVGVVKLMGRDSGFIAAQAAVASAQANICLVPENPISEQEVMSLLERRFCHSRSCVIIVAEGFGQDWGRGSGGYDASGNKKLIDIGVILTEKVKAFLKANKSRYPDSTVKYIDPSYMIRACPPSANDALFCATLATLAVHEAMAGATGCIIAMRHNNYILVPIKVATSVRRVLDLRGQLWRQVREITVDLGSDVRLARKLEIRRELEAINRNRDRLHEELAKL", "assay": "qHTS Assay to Find Inhibitors of T. brucei phosphofructokinase: hit validation (AID 492961);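 note: luminescence reports ADP formed as PFK phosphorylates fructose-6-phosphate with ATP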", "how_it_was_run": "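Percent activity derived from corrected luminescence, normalized between 0x and 1x enzyme controls, then fitted to concentration-response curves. Conditions: 1.25 nM PFK, 0.1 mM ATP, 0.5 mM F6P, 45 min RT.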"}, "ATS189": {"system": "ATS189", "assay": "qHTS profiling for inhibitors of Plasmodium falciparum proliferation (AID 504749); note: nearly all actives have a fitted effect of over 60% in size; note: potency is the fitted concentration of half-maximal effect", "settings": "P. falciparum in erythrocytes, SYBR Green DNA, 72 h; series mostly up to 28.7 µM", "how_it_was_run": "(§1)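 P. falciparum-infected erythrocytes (0.3% parasitemia, 2.5% hematocrit final) were exposed to compounds for 72 h at 37 C in 5% CO2, then lysed with SYBR Green buffer overnight at room temperature; parasite DNA fluorescence was normalized to artemisinin and DMSO controls.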"}, "CP192": {"system": "CP192", "assay": "qHTS profiling for inhibitors of Plasmodium falciparum proliferation (AID 504749)", "settings": "P. falciparum in erythrocytes, SYBR Green DNA, 72 h; series mostly up to 28.7 µM", "how_it_was_run": "as §1"}, "CP262": {"system": "CP262", "assay": "qHTS profiling for inhibitors of Plasmodium falciparum proliferation (AID 504749)", "settings": "P. falciparum in erythrocytes, SYBR Green DNA, 72 h; series mostly up to 28.7 µM", "how_it_was_run": "as §1"}, "ECU": {"system": "ECU", "assay": "qHTS profiling for inhibitors of Plasmodium falciparum proliferation (AID 504749)", "settings": "P. falciparum in erythrocytes, SYBR Green DNA, 72 h; series mostly up to 28.7 µM", "how_it_was_run": "as §1"}, "FAB9": {"system": "FAB9", "assay": "qHTS profiling for inhibitors of Plasmodium falciparum proliferation (AID 504749)", "settings": "P. falciparum in erythrocytes, SYBR Green DNA, 72 h; series mostly up to 28.7 µM", "how_it_was_run": "as §1"}, "P93_24": {"system": "P93_24", "assay": "qHTS profiling for inhibitors of Plasmodium falciparum proliferation (AID 504749)", "settings": "P. falciparum in erythrocytes, SYBR Green DNA, 72 h; series mostly up to 28.7 µM", "how_it_was_run": "as §1"}, "PC15": {"system": "PC15", "assay": "qHTS profiling for inhibitors of Plasmodium falciparum proliferation (AID 504749)", "settings": "P. falciparum in erythrocytes, SYBR Green DNA, 72 h; series mostly up to 28.7 µM", "how_it_was_run": "as §1"}, "PC49": {"system": "PC49", "assay": "qHTS profiling for inhibitors of Plasmodium falciparum proliferation (AID 504749)", "settings": "P. falciparum in erythrocytes, SYBR Green DNA, 72 h; series mostly up to 28.7 µM", "how_it_was_run": "as §1"}, "SC27B": {"system": "SC27B", "assay": "qHTS profiling for inhibitors of Plasmodium falciparum proliferation (AID 504749)", "settings": "P. falciparum in erythrocytes, SYBR Green DNA, 72 h; series mostly up to 28.7 µM", "how_it_was_run": "as §1"}, "TAB109": {"system": "TAB109", "assay": "qHTS profiling for inhibitors of Plasmodium falciparum proliferation (AID 504749)", "settings": "P. falciparum in erythrocytes, SYBR Green DNA, 72 h; series mostly up to 28.7 µM", "how_it_was_run": "as §1"}, "TAB165": {"system": "TAB165", "assay": "qHTS profiling for inhibitors of Plasmodium falciparum proliferation (AID 504749)", "settings": "P. falciparum in erythrocytes, SYBR Green DNA, 72 h; series mostly up to 28.7 µM", "how_it_was_run": "as §1"}, "W2": {"system": "W2", "assay": "qHTS profiling for inhibitors of Plasmodium falciparum proliferation (AID 504749)", "settings": "P. falciparum in erythrocytes, SYBR Green DNA, 72 h; series mostly up to 28.7 µM", "how_it_was_run": "as §1"}, "[4]": {"assay": "qHTS Assay for Identification of Small Molecule Agonists for Hypoxia Response Element Signaling Pathway (AID 914; active = well fitted activation curve with a large enough effect in the signal ratio, with a control signal flat, not every such curve was filed as active; the % refers to the signal ratio)", "settings": "ME-180 HRE-bla reporter, beta-lactamase ratio, CoCl2, 17 h; activation: stronger effect = higher value", "how_it_was_run": "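Positive modulation of EC50 CoCl2-induced hypoxia response element signaling is measured in ME-180 cells with a beta-lactamase reporter. Compounds are titrated, incubation runs 17 hours, and %Activity derives from the blue/green ratio.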"}, "[5]": {"biological_target": "Pyruvate kinase (Leishmania mexicana) (UniProt Q27686)", "sequence (Q27686 2-499 E452W)": "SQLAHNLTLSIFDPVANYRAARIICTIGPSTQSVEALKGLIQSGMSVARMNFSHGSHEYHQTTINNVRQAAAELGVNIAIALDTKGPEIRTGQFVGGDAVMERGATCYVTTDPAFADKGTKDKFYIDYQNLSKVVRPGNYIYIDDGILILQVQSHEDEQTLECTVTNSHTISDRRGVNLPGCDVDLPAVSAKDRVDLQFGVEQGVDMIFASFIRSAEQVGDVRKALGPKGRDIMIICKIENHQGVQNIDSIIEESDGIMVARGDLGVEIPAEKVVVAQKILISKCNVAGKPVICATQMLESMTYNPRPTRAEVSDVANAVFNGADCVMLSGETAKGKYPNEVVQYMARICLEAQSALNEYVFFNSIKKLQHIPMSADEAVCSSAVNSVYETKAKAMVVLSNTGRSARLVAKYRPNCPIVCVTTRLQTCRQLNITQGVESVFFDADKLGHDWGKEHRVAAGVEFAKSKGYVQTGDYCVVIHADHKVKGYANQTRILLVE", "assay": "qHTS Validation Assay for Activators of Leishmania Mexicana Pyruvate Kinase (AID 959)", "how_it_was_run": "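qHTS eight-point titrations against 0.2 nM LmPYK (E451W) in imidazole buffer pH 7.2 with 0.5 mM PEP, 0.1 mM ADP; 1 h, room temperature. Readout: PKLight luminescence, normalized to neutral DMSO wells.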"}, "[6]": {"biological_target": "Androgen receptor (Homo sapiens) (UniProt P10275)", "sequence (P10275 whole entry, looked up)": "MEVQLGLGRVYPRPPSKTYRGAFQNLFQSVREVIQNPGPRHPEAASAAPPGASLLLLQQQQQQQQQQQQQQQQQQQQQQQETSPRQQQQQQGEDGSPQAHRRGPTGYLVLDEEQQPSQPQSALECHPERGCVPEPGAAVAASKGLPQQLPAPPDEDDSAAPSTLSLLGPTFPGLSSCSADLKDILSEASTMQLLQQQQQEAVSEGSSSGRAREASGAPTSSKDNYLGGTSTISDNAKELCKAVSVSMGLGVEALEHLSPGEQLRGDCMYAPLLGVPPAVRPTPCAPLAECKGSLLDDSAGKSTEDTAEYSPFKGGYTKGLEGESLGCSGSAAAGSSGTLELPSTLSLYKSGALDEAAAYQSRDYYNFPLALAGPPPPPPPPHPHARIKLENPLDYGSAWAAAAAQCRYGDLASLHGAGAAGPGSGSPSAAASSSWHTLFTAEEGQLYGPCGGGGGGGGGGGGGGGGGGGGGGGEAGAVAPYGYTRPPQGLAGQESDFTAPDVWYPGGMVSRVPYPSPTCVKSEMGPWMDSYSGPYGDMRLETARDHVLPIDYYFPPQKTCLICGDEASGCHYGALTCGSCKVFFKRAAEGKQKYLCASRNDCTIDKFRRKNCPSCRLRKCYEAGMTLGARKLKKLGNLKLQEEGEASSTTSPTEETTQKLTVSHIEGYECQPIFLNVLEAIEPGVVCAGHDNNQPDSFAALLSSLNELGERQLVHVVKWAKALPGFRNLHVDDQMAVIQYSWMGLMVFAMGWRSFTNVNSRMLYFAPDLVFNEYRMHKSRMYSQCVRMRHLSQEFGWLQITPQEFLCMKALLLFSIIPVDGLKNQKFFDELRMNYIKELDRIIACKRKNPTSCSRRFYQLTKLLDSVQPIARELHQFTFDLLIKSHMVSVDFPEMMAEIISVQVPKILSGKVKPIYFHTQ", "assay": "qHTS assay for small molecule agonists of androgen receptor signaling (AID 588515; active = well fitted curve in the direction sought with a large enough effect in the signal ratio, with a control signal flat; the % refers to the signal ratio)", "settings": "AR-UAS-bla HEK293, beta-lactamase ratio, agonist 16 h; stronger effect = higher value", "how_it_was_run": "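EC50 and efficacy came from Hill fits of titrations (up to 92 uM) normalized to 30 nM R1881 as 100% and DMSO as 0%. Compound exposure was 16 h at 37 C on AR-UAS-bla HEK293 cells, with a 405/460/530 nm CCF4 fluorescence read.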"}, "[7]": {"biological_target": "Androgen receptor (Homo sapiens) (UniProt P10275)", "assay": "qHTS assay for small molecule antagonists of androgen receptor signaling (AID 588516; active = well fitted curve in the direction sought with a large enough effect in the signal ratio, with a control signal flat, not every such curve was filed as active; the % refers to the signal ratio)", "how_it_was_run": "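Cells were plated and incubated 5 h, compounds added in titration, then R1881 (10 nM final) as agonist. After 16 h at 37 C, CCF4 substrate was loaded for 2 h at room temperature and fluorescence measured.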"}, "[8]": {"biological_target": "Estrogen receptor (Homo sapiens) (UniProt P03372)", "sequence (P03372 whole entry, looked up)": "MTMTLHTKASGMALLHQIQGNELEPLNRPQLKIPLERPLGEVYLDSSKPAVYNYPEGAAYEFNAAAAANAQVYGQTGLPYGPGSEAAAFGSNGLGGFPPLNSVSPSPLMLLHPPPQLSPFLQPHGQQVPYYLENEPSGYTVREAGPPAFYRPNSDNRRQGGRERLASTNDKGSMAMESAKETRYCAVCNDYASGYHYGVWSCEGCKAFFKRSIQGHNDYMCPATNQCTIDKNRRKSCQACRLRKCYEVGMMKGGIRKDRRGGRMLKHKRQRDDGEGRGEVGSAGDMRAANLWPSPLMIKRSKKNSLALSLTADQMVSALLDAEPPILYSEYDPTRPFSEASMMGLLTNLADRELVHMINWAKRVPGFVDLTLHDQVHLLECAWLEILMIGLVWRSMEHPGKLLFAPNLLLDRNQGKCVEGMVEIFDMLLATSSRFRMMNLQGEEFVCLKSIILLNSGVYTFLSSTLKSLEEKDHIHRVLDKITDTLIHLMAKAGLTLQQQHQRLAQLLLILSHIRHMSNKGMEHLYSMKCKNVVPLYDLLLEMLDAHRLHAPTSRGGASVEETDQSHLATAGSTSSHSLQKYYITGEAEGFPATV", "assay": "qHTS assay for small molecule antagonists of estrogen receptor alpha signaling (AID 588513; active = well fitted curve in the direction sought with a large enough effect in the signal ratio, with a control signal flat, not every such curve was filed as active; the % refers to the signal ratio)", "how_it_was_run": "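Fluorescence from CCF4 substrate after 2 h at room temperature gave reporter activity; cells had been exposed to compound and 0.5nM 17-beta-estradiol for 18 h at 37 C. Hill-equation fitting yielded IC50 and maximal response.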"}}, "note": "Values without a mark were called inactive. Inconclusive results are not listed. Where a call stands in place of a potency, no number is given. Active and inactive are the calls of the source. Unless noted, calls come from the whole dose curve; as a rule, active = well fitted curve in the direction sought with a large enough effect; inconclusive = small, poorly fitted or top-dose-only effect, or another doubt; inactive = no such curve, though single readings can be large; an effect the other way counts as inactive or inconclusive."}
{"smiles": "Nc1nc(Cl)nc2c1ncn2[C@@H]1O[C@@H](CO)[C@@H](O)[C@H]1O", "values": [{"measurement": "outcome", "setting": "[1]", "value": "inactive"}, {"measurement": "outcome", "setting": "[2]", "value": "inactive"}]}
{"smiles": "C=C(NC(=O)C(=C)NC(=O)c1csc(C2=N[C@@H]3c4csc(n4)[C@@H]4NC(=O)c5csc(n5)[C@@H]([C@](C)(O)[C@H](C)O)NC(=O)[C@@H]5CSC(=N5)/C(=C/C)NC(=O)[C@@H]([C@H](C)O)NC(=O)c5csc(n5)[C@]3(CC2)NC(=O)[C@@H](C)NC(=O)C(=C)NC(=O)[C@@H](C)NC(=O)[C@@H]([C@@H](C)CC)N[C@H]2C=Cc3c([C@H](C)O)cc(nc3[C@@H]2O)C(=O)O[C@H]4C)n1)C(N)=O", "values": [{"measurement": "outcome", "setting": "[3]", "value": "inactive"}, {"measurement": "Potency", "setting": "ATS189", "value": "inactive"}, {"measurement": "Potency", "setting": "CP192", "value": "inactive"}, {"measurement": "Potency", "setting": "CP262", "value": "inactive"}, {"measurement": "Potency", "setting": "ECU", "value": "inactive"}, {"measurement": "Potency", "setting": "FAB9", "value": "inactive"}, {"measurement": "Potency", "setting": "P93_24", "value": "1780 nM (active)"}, {"measurement": "Potency", "setting": "PC15", "value": "inactive"}, {"measurement": "Potency", "setting": "PC49", "value": "inactive"}, {"measurement": "Potency", "setting": "SC27B", "value": "inactive"}, {"measurement": "Potency", "setting": "TAB109", "value": "398 nM (active)"}, {"measurement": "Potency", "setting": "TAB165", "value": "2820 nM (active)"}, {"measurement": "Potency", "setting": "W2", "value": "1610 nM (active)"}]}
{"smiles": "CCNc1ncc2nc(-c3ccccc3)c(=O)n(C3CC3)c2n1", "values": [{"measurement": "Potency", "setting": "[4]", "value": "2510 nM (active)"}]}
{"smiles": "CO/N=C(\\C(=O)N[C@@H]1C(=O)N2C(C(=O)O)=C(CSc3nc(=O)c(O)nn3C)CS[C@@H]12)c1csc(N)n1", "values": [{"measurement": "Potency", "setting": "[5]", "value": "25100 nM (active)"}]}
{"smiles": "N.N.N.N.N.N.N.N.N.N.N.N.N.N.O.O.[Ru].[Ru].[Ru]", "values": [{"measurement": "Potency", "setting": "[5]", "value": "inactive"}]}
{"smiles": "Cc1cccc(CNc2ncnc3ccc(-c4ccc(C(=O)N(C)C)cc4)cc23)c1", "values": [{"measurement": "outcome", "setting": "[1]", "value": "inactive"}, {"measurement": "outcome", "setting": "[2]", "value": "inactive"}]}
{"smiles": "CCN1CCC(O)([C@H](C(=O)O)c2ccccc2)CC1", "values": [{"measurement": "activation", "setting": "[4]", "value": -12.7, "unit": "%"}]}
{"smiles": "CN1C[C@@H](O)[C@@H](O)[C@@H](O)[C@@H]1CO", "values": [{"measurement": "activation", "setting": "[4]", "value": 11.9, "unit": "%"}]}
{"smiles": "Nc1cc([N+](=O)[O-])ccc1O", "values": [{"measurement": "activation", "setting": "[6]", "value": -20.1, "unit": "%"}, {"measurement": "outcome", "setting": "[7]", "value": "inactive"}]}
{"smiles": "CCCCC(CC)COCCCN", "note": "(stereo not given)", "values": [{"measurement": "outcome", "setting": "[8]", "value": "inactive"}]}
{"smiles": "CC(C)COC(=O)COc1cc(Cl)c(Cl)cc1Cl", "values": [{"measurement": "outcome", "setting": "[8]", "value": "inactive"}]}
{"smiles": "S=C(NC1CCCCC1)NC1CCCCC1", "values": [{"measurement": "outcome", "setting": "[8]", "value": "inactive"}]}
{"smiles": "CC(C)(C)C(=O)C1C(=O)c2ccccc2C1=O", "values": [{"measurement": "outcome", "setting": "[8]", "value": "inactive"}]}
{"smiles": "Nc1ccc2c(c1)C(=O)c1ccccc1C2=O", "values": [{"measurement": "outcome", "setting": "[8]", "value": "inactive"}]}
{"smiles": "NC(=O)Nc1nc2ccccc2[nH]1", "values": [{"measurement": "outcome", "setting": "[8]", "value": "inactive"}]}
{"smiles": "O=C(Cl)c1ccc([N+](=O)[O-])cc1", "values": [{"measurement": "activation", "setting": "[6]", "value": 25.7, "unit": "%"}, {"measurement": "outcome", "setting": "[7]", "value": "inactive"}]}
{"smiles": "C=CC(=O)OCCCCCCOC(=O)C=C", "values": [{"measurement": "activation", "setting": "[6]", "value": 1.98, "unit": "%"}]}
{"smiles": "COc1ccc(C)cc1N", "values": [{"measurement": "activation", "setting": "[6]", "value": 1.38, "unit": "%"}]}
{"smiles": "O=C(O)/C=C/c1ccc(/C=C/C(=O)O)cc1", "values": [{"measurement": "activation", "setting": "[6]", "value": -7.2, "unit": "%"}]}
